Sampled rows, rich in hits. Any-hit rate of the full collection: about 7.6%.
Cy5 interf NS3h: counter-screen for HCV NS3 helicase inhibitors: fluorescence interference. AID 720488. fluorescence interference ratio at 100 µM. hit rate 6% among 16,000. Cy5-dT15 DNA with NS3h; actives lie on both sides; signal over control mean, under 1 quenches;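 active = compound fluorescence over control fluorescence at most 0.8, a quencher, or at least a set upper limit, an enhancer; inactive = ratio between 0.8 and the set upper limit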
HCV NS3h FP: blocks HCV NS3 helicase binding to DNA. inhibition, % at 100 µM. NS3h Cy5-dT15 DNA binding, fluorescence polarization. hit rate 1.6% among 16,000;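 active = inhibition above the average over every tested compound plus 3 SD, cut at about 40% in these data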
NS3h confirm: hepatitis C NS3 helicase inhibition, confirmation; shares compounds with HCV NS3h FP; NS3h binding to Cy5-dT15 DNA, fluorescence polarization; inhibition, % at 100 µM; hit rate 20% among 240;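 active = percent inhibition of 50% or more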
SSB FP counter: counter-screen for HCV NS3 helicase inhibitors: E. coli SSB binding; shares compounds with HCV NS3h FP; E. coli SSB binding Cy5-dT15, fluorescence polarization; inhibition, % at 100 µM; hit rate 40% among 240; AID 720486;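 active = inhibition of at least 50%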;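 also: displacers lower Cy5 polarization so higher inhibition means more SSB displaced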
Target sequence (P0AGE0 whole entry, looked up): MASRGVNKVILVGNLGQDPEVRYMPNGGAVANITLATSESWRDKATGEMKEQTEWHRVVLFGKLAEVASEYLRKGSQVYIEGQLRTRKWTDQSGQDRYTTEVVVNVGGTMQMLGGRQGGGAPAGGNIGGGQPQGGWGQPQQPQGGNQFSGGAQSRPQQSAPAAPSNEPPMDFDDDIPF
Cy5 SSB interf: enhances or quenches Cy5-DNA fluorescence with E. coli SSB; hit rate 8% among 240; fluorescence interference ratio at 100 µM; Cy5-dT15/E. coli SSB fluorescence interference; actives lie on both sides; AID 720487; shares compounds with HCV NS3h FP;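 active = fluorescence interference ratio at or above 1.2, signal boosting, or at or below 0.8, signal quenching; inactive = ratio between 0.8 and 1.2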
Cy5 fluor confirm: confirmation counter-screen for HCV NS3 helicase inhibitors: fluorescence interference; shares compounds with HCV NS3h FP; Cy5-dT15 DNA/NS3h fluorescence interference counterscreen; fluorescence interference ratio at 100 µM, hits read low; hit rate 44% among 240;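 active = fluorescence interference ratio at or below 0.8 quencher or at or above a set limitenhancer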
Of the large screens only hits and unclear results are named; the others gave an inactive call (follow-up assays come after a bar, where shown).

COc1cc(C2NC(=S)NC(C)=C2C(=O)Nc2ccccc2Cl)cc(OC)c1OC (stereo not drawn)	none
Cc1ccc(NC(=O)c2ccc(I)cc2)cc1Cl	none
Cc1ccc(NC(=O)Cc2nnc(NC(=O)Nc3cccc(Cl)c3)s2)cc1	none
O=C1NC(=Nc2ccc(O)cc2)S/C1=C\c1ccccc1	HCV NS3h FP 45.9 | NS3h confirm inactive | SSB FP counter inactive | Cy5 SSB interf inactive | Cy5 fluor confirm inactive
CCOC(=O)c1[nH]c(=O)[nH]c1CSc1ccccn1	HCV NS3h FP 43.8 | NS3h confirm inactive | SSB FP counter inactive | Cy5 SSB interf inactive | Cy5 fluor confirm inactive
CC(NC(=O)CSCc1cccc(Br)c1)c1ccccc1 (stereo not drawn)	none
CCOC(=O)c1sc(NC(=O)CCCOc2ccc(Cl)cc2Cl)nc1C	none | NS3h confirm inactive | SSB FP counter inactive | Cy5 SSB interf inactive | Cy5 fluor confirm 0.746
O=C1NC(=O)N(c2ccc(Cl)cc2)C(=O)/C1=C/c1ccc(-c2ccccc2C(=O)O)o1	HCV NS3h FP 44.5 | NS3h confirm 56.3 | SSB FP counter inactive | Cy5 SSB interf inactive | Cy5 fluor confirm inactive
O=C1C2CCCCC2C(=O)N1c1nc2ccccc2s1 (stereo not drawn)	none
Cc1cccc(N2C(=O)NC(=O)/C(=C\c3ccc(O)c(Cl)c3)C2=O)c1	HCV NS3h FP 64.7 | NS3h confirm inactive | SSB FP counter inactive | Cy5 SSB interf inactive | Cy5 fluor confirm inactive
C=CCOc1c(Br)cc(/C=C2\C(=O)NC(=O)N(c3ccc(Cl)cc3)C2=O)cc1OC	none
CCN(CC)c1ccc(/C=C2\C(=O)NC(=O)N(Cc3ccccc3)C2=O)c(OC)c1	Cy5 interf NS3h 3.01, HCV NS3h FP 79.2 | NS3h confirm inactive | SSB FP counter inactive | Cy5 SSB interf 2.15 | Cy5 fluor confirm 1.75
Cc1cc(C)cc(N2C(=O)NC(=O)/C(=C\c3ccc(O)c(Br)c3)C2=O)c1	none | NS3h confirm inactive | SSB FP counter inactive | Cy5 SSB interf inactive | Cy5 fluor confirm 0.749
CC(=O)Oc1ccc(-c2cccc(C(=O)NC(CO)C(O)c3ccc([N+](=O)[O-])cc3)c2)cc1 (stereo not drawn)	none
CCCCCNC(=O)c1ccc(C(=O)NCCCCC)cc1	none
Cc1cccc(/C=N\NC(=O)/C(=C\c2ccc3c(c2)OCO3)NC(=O)c2ccccc2)c1O	none
Cc1ccc(-c2nnc(Nc3ccc4c(c3)ncn4C)c3ccccc23)cc1	none
O=c1c2c(nc3cc(-c4cccs4)[nH]n13)CCS2	HCV NS3h FP 60.3 | NS3h confirm inactive | SSB FP counter inactive | Cy5 SSB interf inactive | Cy5 fluor confirm inactive
COc1ccc(C(=O)/C=C/Nc2ccc(Br)c(C)c2)cc1	none
CC(=O)c1ccc(NC(=S)NC(=O)c2ccccc2)cc1	none
O=C1NC(=O)C(=Cc2cc(Br)ccc2OCc2cccc3ccccc23)C(=O)N1	HCV NS3h FP 48.5 | NS3h confirm inactive | SSB FP counter 72.1 | Cy5 SSB interf inactive | Cy5 fluor confirm inactive
Cc1c(Cl)cccc1NC(=O)Cn1cnc([N+](=O)[O-])n1	none
COc1cccc(CN2CCN(Cc3ccc([N+](=O)[O-])cc3)CC2)c1OC	none
COc1cccc(CN2CCN(Cc3ccc(Br)cc3)CC2)c1OC	none
COCCNC(=O)c1ccccc1[N+](=O)[O-]	none
COc1cc(/C=c2\sc3nc4ccccc4n3c2=O)cc(Cl)c1OCCOc1ccc(Br)cc1	none
Cc1ccccc1OCCOc1ccccc1/C=c1\sc2nc3ccccc3n2c1=O	none
CC1(C)CC(C(CC#N)Cc2ccccc2)CCO1 (stereo not drawn)	none
COc1ccc(CCN2C(=O)C(C)C(Cc3ccc(C)cc3)C2=O)cc1OC (stereo not drawn)	none
CC1C(C(=O)N(C=O)c2ccc(Br)cc2)C2C=CC1C21CC1 (stereo not drawn)	none
COc1ccc2c(c1)CCC/C2=N/OC(=O)c1ccccc1F	none
CCC(c1ccccc1)c1nnc(NC(=O)Nc2cccc(Cl)c2)s1 (stereo not drawn)	Cy5 interf NS3h 1.2, HCV NS3h FP 46.7 | NS3h confirm inactive | SSB FP counter inactive | Cy5 SSB interf inactive | Cy5 fluor confirm 0.739
CS(=O)(=O)N(CC(O)Cn1c2ccc(Cl)cc2c2cc(Cl)ccc21)c1ccccc1 (stereo not drawn)	none
O=C1C(=Cc2ccccc2Br)C(=O)c2ccccc21	HCV NS3h FP 74.4 | NS3h confirm 51.0 | SSB FP counter inactive | Cy5 SSB interf inactive | Cy5 fluor confirm inactive
Cc1ccc(NC(=O)c2ccccc2C(F)(F)F)c(C)c1	none
CCOc1ccc(N2C(=O)NC(=O)/C(=C\c3ccc(-c4ccccc4C(=O)O)o3)C2=O)cc1	HCV NS3h FP 67.0 | NS3h confirm inactive | SSB FP counter inactive | Cy5 SSB interf inactive | Cy5 fluor confirm inactive
COc1ccccc1OCC(=O)Nc1ccc(S(N)(=O)=O)cc1	none
Cc1cc(/C=C2\C(=O)NC(=O)N(c3ccccc3F)C2=O)c(C)n1-c1cccc([N+](=O)[O-])c1	none
O=C1NC(=O)/C(=C/c2ccc(OC(=O)c3ccccc3I)cc2)S1	none
O=C1NC(=O)N(c2ccc(Cl)cc2)C(=O)/C1=C/c1cc(Br)c(O)c([N+](=O)[O-])c1	none | NS3h confirm inactive | SSB FP counter 75.7 | Cy5 SSB interf inactive | Cy5 fluor confirm inactive
Cc1ccccc1CN1CCN(S(C)(=O)=O)CC1	none
O=C1NC(=O)N(c2ccccc2F)C(=O)/C1=C/c1ccc(O)c(Cl)c1	none
O=C(O)c1cccc2c1NC(c1cccc3ccccc13)C1CC=CC21 (stereo not drawn)	HCV NS3h FP 49.8 | NS3h confirm inactive | SSB FP counter inactive | Cy5 SSB interf inactive | Cy5 fluor confirm inactive
COc1ccc(C(=O)Nc2ccc(C(C)C)cc2)cc1[N+](=O)[O-]	none
Cc1cc(C)cc(NC(=O)c2ccc(C)c([N+](=O)[O-])c2)c1	none
NC1=NN(c2ccc(N)cc2)CC1	Cy5 interf NS3h 0.0757, HCV NS3h FP active | NS3h confirm 90.1 | SSB FP counter 100.0 | Cy5 SSB interf 0 | Cy5 fluor confirm 0.0718
NS(=O)(=O)c1ccc(NC(=S)NC(=O)c2ccccc2)cc1	HCV NS3h FP 50.0 | NS3h confirm inactive | SSB FP counter 83.0 | Cy5 SSB interf inactive | Cy5 fluor confirm inactive
N#CC(C#N)=Cc1ccc(-c2ccc(Cl)c(C(=O)O)c2)o1	HCV NS3h FP 42.9 | NS3h confirm inactive | SSB FP counter inactive | Cy5 SSB interf inactive | Cy5 fluor confirm 0.794
COc1ccccc1N1C(=O)NC(=O)/C(=C\c2ccc(O)c(O)c2)C1=O	HCV NS3h FP 43.5 | NS3h confirm inactive | SSB FP counter inactive | Cy5 SSB interf inactive | Cy5 fluor confirm inactive
O=C(CCCC(=O)OCC(F)(F)C(F)F)Nc1ccc(NC(=O)CCCC(=O)OCC(F)(F)C(F)F)cc1	Cy5 interf NS3h 0.62
Cc1ccc(C)n1-c1ccc(CC(=O)O)cc1	HCV NS3h FP 84.9 | NS3h confirm 66.9 | SSB FP counter 96.4 | Cy5 SSB interf inactive | Cy5 fluor confirm inactive
O=C(CC(Nc1ccc(Br)cc1)c1ccc(F)cc1)c1ccccc1 (stereo not drawn)	none
CCCc1cc(=O)n2[nH]c(-c3ccc(F)cc3)cc2n1	none
O=C1c2cccc3cccc(c23)C(=O)N1/N=C\c1ccc(O)cc1	none
Cc1ccc(C(O)=C2C(=O)C(=O)N(c3ccc(O)cc3)C2c2ccccc2)cc1 (stereo not drawn)	none
